D3 antag – antagonists of human D3 dopamine receptor; D3R cells, DiscoveRx beta-arrestin luminescence, antagonist mode; active compounds read low; max response, negative = inhibition, %; hit rate 2.5% among 360,000; in the data active means max response below about -50%; inconclusive means no clear call, values can overlap the other calls; further: on the % scale 0 is the no-effect control and ±100 the full control effect
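Cells plated overnight at 1500 cells/well, then exposed to library compounds with dopamine controls for 90 minutes at 37 degrees C. DiscoveRx reagent added for 30–60 minutes at room temperature; luminescence read, quantitative HTS format.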
DRD3 agonist – agonists of human D3 dopamine receptor; hit rate 0.58% among 410,000; max activation, %; D3R DiscoveRx beta-arrestin cells, luminescence, 90 min; in the data active means max activation above about 30%; further: 0% is about no effect
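Agonist mode: compounds and dopamine controls were applied to plated cells for 90 min at 37 degrees C after an overnight attachment at 1500 cells/well. Luminescent read-out followed 30 - 60 minutes at room temperature with DiscoveRx detection reagent.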
TSHR antagonist – human thyrotropin receptor antagonism; P16473; TSHR-expressing cells, TSH-stimulated cAMP HTRF, 2 h; active compounds read low; activity change, negative = inhibition, % at 11.5 µM; AID 504810; hit rate 0.2% among 330,000;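 active means activity change below a set negative limit, meaning inhibition stronger than a set level, cut at about -70% in these data; inconclusive means activity change between two set negative limits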; further: on the % scale 0 is the no-effect control and ±100 the full control effect
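Cell-based HTRF cAMP assay; TSHR cells + compound, TSH EC80 (4nM final), 2 h, 37 deg C. Lysis with anti-cAMP cryptate and cAMP-d2, 30 min RT, read 665/620 nm.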
B2AR arrestin – agonists driving beta-arrestin recruitment to human beta2-adrenergic receptor. hit rate 0.02% among 330,000. Potency, µM (top dose mostly 46.1 µM), inactives show top-dose activation, actives largely listed as activators. beta-arrestin recruitment to beta2AR, cell-based reporter. AID 492947. P07550; active means well fitted activation curve with a large enough effect; inconclusive means small, poorly fitted or top-dose-only effect;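 further: potency means the concentration at half of the fitted maximal effect; 0% = DMSO controls and full agonism = EC100 isoproterenol or metaproterenol; nearly all actives have a fitted effect of over 65% in size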
Starred values were filed as active, the others as inactive. The list is not random: actives were taken first. Their share in the collection is about 2.9%.

Screening COc1cccc(-c2ccc3c(c2)O[C@H](CN(C)C(=O)c2ccccc2F)[C@H](C)CN([C@H](C)CO)S3(=O)=O)c1 returned D3 antag -9 and DRD3 agonist 12.
Screening CCCCN(Cc1ccccc1)S(=O)(=O)c1cc(Br)cc2c1N(C(C)=O)CC2 returned DRD3 agonist -9.
For Cc1cc(C=O)c(C)n1-c1ccc(NC2CCCC2)c([N+](=O)[O-])c1 the results were D3 antag 13, DRD3 agonist 6, TSHR antagonist -100* and B2AR arrestin 0%.
`Cc1ccc(C)c(NC(=O)c2cc3ccccn3n2)c1` gave D3 antag 8, DRD3 agonist -3, TSHR antagonist -5 and B2AR arrestin 0%.
S=c1[nH]nc(-c2ccccn2)n1/N=C/c1ccc(Br)s1 was read as D3 antag -56*, DRD3 agonist 13, TSHR antagonist -12 and B2AR arrestin 0%.
Screening Cc1nc(NCc2ccc3c(c2)OCO3)c2oc3ccccc3c2n1 returned D3 antag 10, DRD3 agonist 8, TSHR antagonist -21 and B2AR arrestin 0%.
For COc1ccc(OC)c(NC(=O)CCc2nc(-c3ccc(C)cc3)no2)c1 the results were DRD3 agonist -4.
Screening COc1ccc(NC(=O)c2cc(S(=O)(=O)N3CCOCC3)cn2C)cc1Cl returned D3 antag 0, DRD3 agonist 6, TSHR antagonist 7 and B2AR arrestin -4%.
`CN1CCN(C(=O)c2ccc(COc3ccc(Cl)cc3Cl)cc2)CC1` gave D3 antag -89*, DRD3 agonist -22, TSHR antagonist 6 and B2AR arrestin 0%.
For COc1ccc(-c2cnnc(N/N=C/c3ccc(O)c(OC)c3)n2)cc1 the results were D3 antag 13, DRD3 agonist 32*, TSHR antagonist -13 and B2AR arrestin -1%.
CCc1nc2c(OCC(=O)N3CCOCC3)cccn2c1N(C)C(=O)COc1ccccc1 was read as D3 antag -53* and DRD3 agonist 2.
`Cc1cc(N2CCN(C)CC2)nc(=S)[nH]1` gave D3 antag -81*, DRD3 agonist -17, TSHR antagonist -5 and B2AR arrestin 0%.
Screening COc1cccc(N(C)C(=S)Oc2ccc3c(c2)CCCC3)n1 returned DRD3 agonist 0.
`CCOc1ccc(CN(C(=O)c2cc(=O)c3cc(Cl)ccc3o2)C2CCS(=O)(=O)C2)cc1` (centres undefined) gave DRD3 agonist -4.
Screening CCCCOC(=O)c1ccc(NC(=O)/C(C#N)=C/c2ccc(C)o2)cc1 returned DRD3 agonist 3.
Screening OCCC1CN(C2CCN(c3ccccc3F)CC2)CCN1Cc1ccccc1 (centres undefined) returned D3 antag -103*, DRD3 agonist -20, TSHR antagonist -5 and B2AR arrestin 0%.
COC(=O)C1CCN(Cc2cc(=O)oc3cc(OC)ccc23)CC1 was read as D3 antag -16, DRD3 agonist 34*, TSHR antagonist 2 and B2AR arrestin 0%.
CC(C)(C)OC(=O)NCc1ccc(NC(=O)c2nc[nH]c2C(=O)NCCNC(=O)c2[nH]cnc2C(=O)Nc2ccc(CNC(=O)OC(C)(C)C)cc2)cc1 was read as D3 antag 76, DRD3 agonist 42*, TSHR antagonist -7 and B2AR arrestin 0%.
For O=C1CC(c2cccc(O)c2)c2c(nc(SCc3ccccc3F)[nH]c2=O)N1 (centres undefined) the results were DRD3 agonist -17.
Screening c1ccc2c(c1)Sc1ccccc1N2CCN1CCCC1 returned DRD3 agonist -10.
`Cc1ccc(NNC(=O)c2ccno2)c(C)c1` gave D3 antag 2, DRD3 agonist 35*, TSHR antagonist -5 and B2AR arrestin 3%.
For O=C(Nc1ccc(Cl)c(S(=O)(=O)N2CCOCC2)c1)c1ccc(OCC2CCCO2)cc1 (centres undefined) the results were D3 antag 125, DRD3 agonist 17, TSHR antagonist -87* and B2AR arrestin 0%.
`Cn1c(CCCNC(=O)c2ccccc2)nc2ccccc21` gave D3 antag -54*, DRD3 agonist 0, TSHR antagonist 1 and B2AR arrestin 0%.
Cc1cccc(CS(=O)(=O)c2ncc(Cl)c(C(=O)NCc3ccc4c(c3)OCO4)n2)c1 was read as D3 antag -97*, DRD3 agonist -1, TSHR antagonist 34 and B2AR arrestin -1%.
